Test results from PubChem BioAssay (NCATS).
Inconclusive results are not listed. A number with no mark means an inactive call. Calls of active or inactive are those of the source. Calls come from the whole dose curve; as a rule, active = well fitted cell-killing curve with a large enough effect; inconclusive = small, poorly fitted or top-dose-only effect, or effect the other way; inactive = no such curve, though single readings can be large or run the other way.

Test: Viability qHTS for spleen associated tyrosine kinase inhibitor (SYKi) naive MV4-11 cells (AID 1963823); note: nearly all actives have a fitted effect of over 40% in size
Settings: MV4-11 AML viability, CellTiter-Glo luminescence, 72 h; series mostly up to 45 µM; viability (% of control): at the top concentration
Procedure, shortened: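 Read-out: CellTiter-Glo luminescence. Exposure: 72 hr, 37 C, 5% CO2, 95% humidity. Cells: MV4-11 without SYK inhibitor history, 500/well, qHTS format.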
Potency is the fitted concentration of half-maximal effect.

Row | Compound | viability (% of control) | Potency
1 | CC[C@@H](Nc1c(Nc2cccc(C(=O)N(C)C)c2O)c(=O)c1=O)c1ccc(C)o1 | 58.5% | –
2 | C(#Cc1nc2ncccc2nc1OCCN1CCCC1)c1ccccc1 | – | 0.651 µM (active)
3 | COC(=O)C1=COC(OC2OC(CO)C(O)C(O)C2O)C2C(C)CC(=O)C12O (stereo not drawn) | 94.1% [at 17.3 µM] | –
4 | CCCC(NC(=O)/C(C#N)=C/c1cccc(Br)n1)c1ccccc1 (stereo not drawn) | – | 13 µM (active)
5 | CC(C)=CCc1cc(C(O)C2NC(=O)CNC(=O)C(Cc3c[nH]c4ccccc34)NC(=O)C3CCCN3C(=O)CNC(=O)C(C(C)C)NC(=O)CNC2=O)ccc1O (stereo not drawn) | 78.4% [at 9.25 µM] | –
6 | CC1(C)CC[C@]2(C(=O)O)CC[C@]3(C)C(=CCC4[C@@]5(C)CC[C@H](O[C@@H]6O[C@H](C(=O)O)[C@@H](O)[C@H](O[C@@H]7O[C@H](CO)[C@H](O)[C@H](O)[C@H]7O)[C@H]6O[C@@H]6O[C@H](CO)[C@@H](O)[C@H](O)[C@H]6O)C(C)(C)C5CC[C@]43C)[C@@H]2C1 (stereo partly drawn) | 77.5% [at 4.97 µM] | –
7 | CSCC[C@H](NC(=O)[C@H](CCSC)NC(=O)CNC(=O)[C@H](Cc1ccc(O)cc1)NC(=O)[C@H](Cc1ccccc1)NC(=O)[C@H](CCCN=C(N)N)NC(=O)[C@H](CC(=O)O)NC(=O)[C@@H]1CCCN1C(=O)[C@H](CC(=O)O)NC(=O)[C@@H]1CCCN1C(=O)[C@@H]1CCCN1C(=O)[C@@H](N)CC(=O)O)C(N)=O | 89.4% [at 17.3 µM] | –
8 | CC(C)Oc1ccc(C(=O)NC(CNC(=O)CN(C)C)Cc2ccc(-c3cn4cccc(C(C)O)c4n3)cc2)cc1Cl (stereo not drawn) | – | 0.13 µM (active)
9 | C[C@@H]1CC[C@]2(C(=O)O)CC[C@]3(C(=O)O)C(=CCC4[C@@]5(C)CC[C@H](O[C@@H]6O[C@@H](C)[C@H](O[C@@H]7O[C@H](CO)[C@@H](O)[C@H](O)[C@H]7O)[C@@H](O)[C@H]6O)C(C)(C)C5CC[C@]43C)C2[C@H]1C (stereo partly drawn) | 71.6% [at 17.3 µM] | –
10 | C/C=C/[C@@H]1C=C[C@@H]2C[C@H](C)CC[C@H]2[C@]1(C)/C(O)=C1/C(=O)[C@@H](CO)N(C)C1=O | – | 14.3 µM (active)
11 | COc1cc(CCc2ccccc2)c(C(=O)O)c2c1CC(C(C)(C)O)O2 (stereo not drawn) | 84% | –
12 | CC1(O)CC(O)C2C(C(=O)O)=COC(OC3OC(CO)C(O)C(O)C3OC(=O)/C=C/c3ccc(O)cc3)C21 (stereo not drawn) | 81.9% [at 17.3 µM] | –
13 | C=C1C(=O)OC2/C=C(\CO)CC/C=C(\C=O)CC(OC(=O)CC(C)C)C12 (stereo not drawn) | – | 2.27 µM (active)
14 | CC(C)=CCC(O)/C(C)=C/CO[C@@H]1O[C@H](CO)[C@@H](O)[C@H](O)[C@H]1O (stereo partly drawn) | 86.9% | –
15 | COC(=O)CCC(=O)OC[C@]1(C)CCC[C@@]2(C)C3CC[C@]4(C)C=CC3(CCC12)C4 (stereo partly drawn) | 75.2% [at 17.3 µM] | –
16 | OC[C@H]1O[C@@H](Oc2ccccc2)[C@H](O)[C@@H](O)[C@@H]1O | 76.3% | –
17 | O=C(OCC1OC(Oc2ccc(O)cc2COC(=O)C2(O)C(O)CCC(=O)C2OC(=O)C2C=CCC2)C(OC(=O)C2C=CCC2)C(O)C1O)C1C=CCC1 (stereo not drawn) | 75.3% [at 17.3 µM] | –
18 | C=C1CC[C@@H](O)[C@]2(C)C[C@H]3OC(=O)C(=C)[C@H]3CC12 (stereo partly drawn) | – | 14.6 µM (active)
19 | C=C1C(=O)O[C@@H]2/C=C(\CO)CC/C=C(/C=O)C[C@@H](O)[C@@H]12 | – | 3.66 µM (active)
20 | C=C(C(=O)OC)C1C(O)CC2(C)C(O)CCC(=O)C2C1O (stereo not drawn) | 5.7% | –

Test: Viability qHTS for spleen associated tyrosine kinase inhibitor (SYKi) drug resistant MV4-11 cells (AID 1963824); note: nearly all actives have a fitted effect of over 35% in size
Settings: SYKi-resistant MV4-11 viability, CellTiter-Glo, 72 h; series mostly up to 45 µM; viability, % of control: at the top concentration
Procedure, shortened: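 CellTiter-Glo luminescence, read 10 min after reagent addition, reports viability after a 72 hr compound exposure. Cells are an MV4-11 line made resistant to SYK inhibition, seeded at 500 per well onto compound-containing plates.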

Row | Compound | viability, % of control | Potency
21 | O=C(Nc1ccc2[nH]ncc2c1)C1CCC1 | 71.5% | –
22 | CC1(C)CC2C=C(C(=O)O)C3COC(=O)C(O)(CO)C23C1 (stereo not drawn) | 58.5% | –
23 | C[C@@H]1C(=O)O[C@H]2C[C@]34[C@H]5C[C@@H](C(C)(C)C)[C@]36[C@@H](OC(=O)[C@H]6O)O[C@]4(C(=O)O5)[C@]21O | 96.1% [at 17.3 µM] | –
24 | O=C(N/N=C/c1ccccc1O)c1ccncc1 | – | 0.75 µM (active)
25 | C=CC(C)(O)CC/C=C(\C)C(=O)OC1C(O)C(CO)OC(OC(=O)C23CCC(C)(C)CC2C2=CCC4C5(C)CCC(OC6OC(COC7OCC(OC(C)=O)C(O)C7OC7OC(COC(C)=O)C(O)C(O)C7OC(C)=O)C(O)C(O)C6OC6OCC(O)C(O)C6O)C(C)(C)C5CCC4(C)C2(C)C(O)C3O)C1OC1OCC(OC2OCC(O)C(OC3OCC(O)C(O)C3O)C2O)C(O)C1O (stereo not drawn) | – | 1.78 µM (active)
26 | C=C1CC[C@H]2[C@@](C)(CCC(OC3OC(CO)C(O)C(O)C3O)[C@@]2(C)CO)C1C(=O)CC1=CCOC1=O (stereo partly drawn) | 85.6% [at 17.3 µM] | –
27 | C=C1C2CCC3CC2(CC(O)C2(O)C1CC(OC1OC(CO)C(O)C(O)C1O)C2(C)C)CC3(C)O (stereo not drawn) | 90.4% [at 17.3 µM] | –
28 | CC1CCC2C(C)(C)[C@H](O)CC[C@]2(C)C12Cc1c(O)cc3c(c1O2)CN(C(CCC(=O)O)C(=O)O)C3=O (stereo partly drawn) | 90.8% [at 17.3 µM] | –
